For 40 compounds, growth results are on record in PubChem BioAssay (NCI).

The panel holds about 83,000 compounds, 20% with a hit somewhere; the sample as a whole holds those more often.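 Note: values are percent growth. 100 is the growth of untreated cells, values between 100 and 0 indicate rising inhibition; between -100 and 0 indicates cell death.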 A number with no mark means an inactive call. Active and inactive are the calls of the source. The calls were made as follows: active = growth percent below 10; inactive = the rest.

In this test the test system is HL-60(TB) leukemia. The test is described as follows: NCI-60 one-dose screen, 48 h (100 = growth as untreated, 0 = no growth, -100 = all killed). The following applies: 10 µM unless noted.
In the case of `CC(C)NC(=O)c1cc(-c2ccc(NC(=O)Nc3ccc(F)c(C(F)(F)F)c3)cc2)nc2cccnc12`, the growth is 109%.

For `COc1c(N2CC3CCCNC3C2)c(F)cc2c(=O)c(C(=O)N/N=C/c3ccccc3)cn(C3CC3)c12` (stereo not given), the growth was 73.6%.

Take `N#Cc1nc(-c2ccccc2)oc1N1CCC(CO)C1` (stereo not given): the growth was 107%.

For `CCN(CC)CCn1c2ccc(O)cc2c2sc3cc(OC)ccc3c(=O)c21`, the growth was 16.5%.

On to `Cc1[nH]nc2ncc(C#Cc3cncc(C(=O)Nc4ccc(CN5CCN(C)CC5)c(C(F)(F)F)c4)c3)cc12`, for which the growth is 13.6%.

Turning to `NS(=O)(=O)c1ccc(Nc2nc(N/N=C/c3ccc(Cl)cc3)nc(Nc3ccccc3)n2)cc1`, the growth is 72.5%.

`CC(C)NC(=O)c1cc(-c2ccc(NC(=O)Nc3ccc(F)cc3)cc2)nc2cccnc12`: the growth is 105%.

Regarding `NCCN1CCN(c2nc(-c3ccccc3)nc3nc(-c4ccccc4)oc23)CC1`, the growth is -5.94% (active).

For the compound `CCN1C/C(=N\S(=O)(=O)c2ccccc2)N(CC)C1=S`, the growth is 100%.

As to `Oc1ccc(CSc2nnc(-c3ccc(Oc4ccccc4)cc3)n2-c2ccccc2)c2cccnc12`, the growth is 10.1%.

With `CCN1C(=O)N(CC)C2SC(N/N=C/C=C/c3ccccc3OC)=NC21` (stereo not given), the growth was -9.85% (active).

Consider `COc1cc(C(=O)c2cc(C(C)=O)c3cccc(C)n23)cc(OC)c1OC`, for which the growth was 10.7%.

As to `COc1cc(-c2nn(C(C)(C)C)cc2-c2ccnc(NCCCNS(=O)(=O)c3cccc(F)c3)n2)ccc1Cl`, the growth is 81.9%.

For the compound `Cc1c(NC(=O)CSc2nc3sc4c(c3c(=O)n2-c2ccc(Cl)cc2)CCCC4)c(=O)n(-c2ccccc2)n1C`, the growth is 80%.

As for `O=C(Nc1ccc(F)c(F)c1)c1cc(-c2ccc(F)cc2F)ccc1O`, the growth is -30.8% (active).

On to `COc1cc(OC)c(/C=C/S(=O)(=O)Cc2ccc(OC)c(NC(=O)CCC(=O)NO)c2)c(OC)c1`, for which the growth was -10.8% (active).

On to `Cc1[nH]nc2ccc(-c3nc4cnc(N5CCN(C)CC5)cn4c3Nc3ccc(F)cc3Br)cc12`, for which the growth is -29.6% (active).

Consider `CNC(=O)c1c(NC(=O)c2cccc(C(F)(F)F)c2F)sc2c1CCC(=O)C2`, for which the growth is 4.41% (active).

In the case of `CS(=O)(=O)c1ccc2c(c1)c1c(n2S(=O)(=O)c2ccc(Cl)cc2)CCCC1`, the growth was 4.55% (active).

For the compound `COc1cc(/C=N/n2cnc3oc(-c4ccccc4)cc3c2=N)cc(CN2CCCC2)c1O`, the growth is 64.9%.

Turning to `COc1ccccc1-n1cc(C#N)c(N)c1C(=O)c1ccc(Br)cc1`, the growth is 35.8%.

Consider `Cc1cc(C)c(N2C(=O)CC(Nc3ccc(Cl)cc3Cl)C2=O)c(C)c1` (stereo not given), for which the growth is 100%.

Turning to `COC(=O)c1ccc(NC2=C(Cl)C(=O)c3nc(C)ccc3C2=O)cc1`, the growth is 21.2%.

In the case of `O=C(COc1ccc(/C=C2\C(=O)Nc3ccc(F)cc32)cc1)Nc1ccccc1`, the growth is 95.9%.

Regarding `Nc1nc(=O)n([C@H]2C[C@H](O)[C@@H](CO)O2)cc1C=O`, the growth was 94.1%.

For the compound `COc1cc(/C=C/C(=O)c2ccc(N3CCN(C)CC3)cc2)ccc1F`, the growth is 50%.

`Cc1ccc(NC(=O)CNc2cc(C(N)=O)cc(F)c2C)c(Cl)c1`: the growth is 133%.

With `CC1OC(O[C@@H]2[C@H](O)C(CO)OC(O[C@H]3COC(O[C@H]4CC[C@]5(C)[C@H]6CC[C@]78OC[C@@]9(CC[C@](C)(C=O)C[C@H]97)C(=O)C[C@@]8(C)[C@]6(C)CC[C@H]5C4(C)C)[C@@H](O)[C@@H]3O)[C@H]2OC2OC[C@@H](O)[C@@H](O)[C@@H]2O)[C@@H](O)[C@@H](O)[C@H]1O` (stereo not given in full), the growth was 101%.

In the case of `CCO/C=N/C1=C(C#N)C(c2ccc(F)cc2)c2sc3c(C)cccc3c2O1` (stereo not given), the growth was -22.8% (active).

Turning to `COc1ccc(N2CCN(C3=C(Cl)C(=O)c4ncccc4C3=O)CC2)cc1`, the growth was -4.99% (active).

On to `CCOC(=O)c1c(NCC(=O)Nc2cccc(Cl)c2)sc2c1CCCC2`, for which the growth was 90.8%.

`COc1ccc(C(=O)Nc2ncc(Cc3ccccc3Cl)s2)cc1`: the growth was -1.93% (active).

For the compound `C/C(=N\NC(=S)Nc1ccc(Br)cc1)c1cc2ccccc2oc1=O`, the growth was 1.53% (active).

Turning to `NC1CC2(CCN(c3cnc(C(=O)Nc4cc(F)cc5cccnc45)cn3)CC2)C1`, the growth was 50.6%.

For the compound `Cc1cccc(/C=C/c2nn3c(-c4ccco4)nnc3s2)c1`, the growth was 86.2%.

In the case of `COc1cccc2c1C=CC1(O2)Oc2cccc(OC)c2C=C1C` (stereo not given), the growth was 0.839% (active).

Turning to `NC(=O)C(=Cc1ccc(Cl)cc1)C(N)=O`, the growth is 26.6%.

For `CNC(=O)c1cc(-c2ccc(NC(=O)Nc3ccc(N4CCOCC4)c(C(F)(F)F)c3)cc2)nc2cccnc12`, the growth is 25.2%.

As to `N/C(=N\C(N)=N\c1nc2ccccc2s1)c1ccc(Cl)cc1`, the growth is 90.3%.

On to `NS(=O)(=O)c1ccc(Nc2nc(N/N=C/c3ccc(C(F)(F)F)cc3)nc(Nc3ccccc3)n2)cc1`, for which the growth is 48.9%.
